TRHR enhancer = TRH receptor (human) allosteric enhancement. AID 493056. P34981. 360,000 tested, 0.66% active. enhancement, % at 2 µM. TRHR cells, fluo-8 calcium fluorescence, EC20 TRH enhancement; in the data active means enhancement above about 30%; further: 0% is about no effect
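Enhancer read-out: after compound pinning and an initial kinetic agonist-mode read, an EC20 of TRH (10 nM final) was injected and fluo-8 calcium signal (Ex 480/Em 530) followed at 1 s/cycle for 100 cycles in TRHR-expressing cells.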
D1 PAM = potentiators of human D1 dopamine receptor. P21728. HEK293 TREx D1 cells, calcium flux, dopamine EC20 potentiation. potentiation, % at 10 µM. 360,000 tested, 0.036% active. AID 504651; in the data active means potentiation above about 30%; further: 0% is about no effect
Target sequence (P21728 whole entry, looked up): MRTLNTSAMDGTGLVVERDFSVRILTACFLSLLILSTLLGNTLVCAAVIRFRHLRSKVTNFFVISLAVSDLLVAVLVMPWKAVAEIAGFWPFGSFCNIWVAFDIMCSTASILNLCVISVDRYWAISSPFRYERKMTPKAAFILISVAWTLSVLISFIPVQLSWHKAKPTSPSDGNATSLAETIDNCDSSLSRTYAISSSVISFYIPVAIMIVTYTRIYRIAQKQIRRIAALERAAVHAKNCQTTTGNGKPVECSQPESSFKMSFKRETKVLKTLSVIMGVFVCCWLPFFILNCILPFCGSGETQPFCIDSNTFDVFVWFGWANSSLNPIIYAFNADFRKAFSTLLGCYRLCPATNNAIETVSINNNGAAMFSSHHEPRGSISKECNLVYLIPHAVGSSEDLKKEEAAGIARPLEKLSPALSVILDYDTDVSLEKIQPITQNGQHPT
D1 ag = agonists of human D1 dopamine receptor; HEK293 T-REx D1 cells, calcium flux, agonist mode; AID 504660; activation, % at 2 µM; 360,000 tested, 1% active; further: 0% is about no effect
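Tetracycline-induced HEK293 TREx D1 cells, force-coupled to calcium signalling, were dye-loaded with a no-wash calcium kit. Compound was pin-added after a 10 s baseline. Fluorescence was read kinetically at 1 cycle/s for 180 s, with calcium rises flagged as agonism.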
D1 antagonist = human D1 dopamine receptor antagonism; P21728; HEK293 TREx D1 cells, calcium flux, dopamine EC80; stronger effect = lower value; activity change, negative = inhibition, % at 10 µM; 360,000 tested, 3.2% active; in the data active means activity change below about -30%; further: on the % scale 0 is the no-effect control and ±100 the full control effect
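Calcium flux readout: force-coupled, inducible Hek293 Trex D1 line, cells induced overnight at 30 C with tetracycline, dye-loaded 30–90 min at RT. Antagonism scored against EC80 dopamine challenge given 180 s after compound.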
TRHR ag = agonists of human TRH receptor; P34981; TRHR cells, calcium flux fluo-8, FDSS agonist mode; activation, % at 2 µM; 360,000 tested, 0.18% active; AID 493084; further: 0% is about no effect
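Agonist-mode FDSS calcium read (Ex 480/Em 530, 1 s cycles) in 1536-well TRHR cells with fluo-8 dye, after 10-cycle baseline and 23 nL compound addition; TRH at EC20 (10 nM final) added afterwards for the enhancer phase.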
Numbers without * were called inactive; . = not tested or not shown; ! = a repeat was not active. Hits are enriched below; roughly 4.6% of the tested compounds scored in any of these assays. Unless noted, no stated cut-off is given here; in the data, active means activation above about 30%; inactive means the rest.

SMILES	TRHR enhancer	D1 PAM	D1 ag	D1 antagonist	TRHR ag
O=C(NCCCN1CCCC1=O)Nc1ccccc1F	-2	-2	5	-18	0
CCN(CC)c1ccc(/C=C/C(=O)C2C(=O)C=C(C)OC2=O)cc1 (stereo unspecified)	40*	-4	246*	-79*	222*
C/C(=N/NC(=O)c1ccco1)c1ccc(Br)s1	0	-8	1	-31*	-1
O=C(CSc1nccn1-c1ccc(Cl)cc1)Nc1cccc2ccccc12	7	-1	2	12	0
Cc1ccc(CSc2nc3c(c(=O)[nH]2)C(c2ccncc2)C2=C(CCCC2=O)N3)cc1 (stereo unspecified)	-1	-4	-3	-48*	0
CN(C)S(=O)(=O)c1ccc(C(=O)OCC(=O)Nc2cccnc2Cl)cc1	-5	3	8	-33*	1
CC(NC(=O)c1ccco1)c1nc(-c2ccc(Cl)cc2)no1 (stereo unspecified)	9	-7	9	-2	0
Cc1ccc(NC(=O)Cc2noc3ccccc23)cc1	1	-1	2	0	0
O=C(O)CNC(=O)/C(=C/c1ccco1)NC(=O)/C=C/c1ccccc1	18	-8	270*	-36*	0
Cc1ccc(C(=O)CSC2=C(C#N)C(c3ccco3)C3=C(CCCC3=O)N2)cc1 (stereo unspecified)	-2	-6	4	-37*	0
CCCC(=O)Nc1ccc(C(=O)/C=C/c2ccc(SC)cc2)cc1	7	-13	16	-48*	0
CCOC(=O)c1sc2cccc(F)c2c1S(=O)(=O)NCc1ccccc1Cl	-6	-6	10	-3	1
COC(=O)c1sc(-c2ccccc2)cc1NC(=O)Nc1ccc(F)cc1	-3	-4	3	6	1
CC(C)c1ccc(OCC(=O)Nc2ccncc2)cc1	-6	0	18	-34*	-2
COc1ccccc1C(CNC(=O)CNC(=O)c1ccc(Cl)c(Cl)c1)N1CCCC1 (stereo unspecified)	-1	.	9	-38*	0
COc1ccccc1NC(=O)C1=C(C)Nc2nc(-c3ccco3)nn2C1c1ccccc1F (stereo unspecified)	2	0	-3	-12	0
COC(=O)CNC(=O)c1nn(-c2cccc(OC)c2)c(=O)c2ccccc12	1	-2	2	-40*	0
O=C1CC(c2ccco2)Cc2nc(NCC3CCCO3)ncc21 (stereo unspecified)	2	-3	0	-32*	0
Cc1ccccc1C(=O)NCC(=O)OC(C(=O)Nc1cc(C(F)(F)F)ccc1Cl)c1ccccc1 (stereo unspecified)	-8	-4	13	-8	2
O=C(NCCCN1CCN(c2cccc(Cl)c2)CC1)c1cnn(-c2ccc(F)cc2)c1-n1cccc1	-1	-4	10	-22	-2
N#CCSc1nnc2sc3ccccc3n12	-3	-2	3	-9	0
CSC1=N/C(=C\c2cccnc2)C(=O)N1c1ccccc1	-2	-9	3	-43*	0
CCN(CCNc1ccc(Cl)cc1[N+](=O)[O-])C(=O)c1cc([N+](=O)[O-])c(N(C)C)cc1OC	-9	-7	3	-80*	-1
O=C(NC1CC2CCCC(C1)N2Cc1ccc(F)cc1)c1ccc(F)cc1 (stereo unspecified)	-1	-9	4	-68*	0
Cc1cc(C)c(NC(=O)c2cccc3c2C(=O)N(C2CCCCC2)C3)c(C)c1	2	18	2	14	0
O=[N+]([O-])c1ccc(OCCCCN2CCCCC2)cc1	3	-3	8	-1	-1
Clc1ccccc1CN(Cc1ccccc1)C(c1cccs1)c1nnnn1C1CCCC1 (stereo unspecified)	-6	-8	3	-34*	0
O=[N+]([O-])c1ccc(OCCCCN2CCc3ccccc3C2)cc1	-7	-8	8	-63*	1
Cn1nccc1C(=O)Nc1sc2c(c1C#N)CCCC2	0	-11	-1	4	2
Cc1cc(Cl)c(S(=O)(=O)N/N=C/c2ccc3c(c2)OCO3)c(Cl)c1	4	-6	3	0	0

Compound activity from PubChem BioAssay.
